Entries with a potency or affinity are not part of this list. Calls of active or inactive are those of the source.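 Rule for the calls: active = absorbance falls by 30% or more versus neutral controls, with a potency fitted within twice the top valid dose; inconclusive = no clear call, values can overlap the other calls; inactive = change opposite to expected direction, plus the rest.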
Biological target: Protein disulfide-isomerase (Homo sapiens) (UniProt P07237)
Test: inhibition of PDI-driven insulin aggregation – biochemical, turbidity, absorbance, cherry-picked samples, dose response (AID 602350)
Details: recombinant PDI insulin aggregation, absorbance 650 nm, 90 min; series mostly up to 19.5 µM

Sequence of Protein disulfide-isomerase (Homo sapiens) (P07237 whole entry, looked up): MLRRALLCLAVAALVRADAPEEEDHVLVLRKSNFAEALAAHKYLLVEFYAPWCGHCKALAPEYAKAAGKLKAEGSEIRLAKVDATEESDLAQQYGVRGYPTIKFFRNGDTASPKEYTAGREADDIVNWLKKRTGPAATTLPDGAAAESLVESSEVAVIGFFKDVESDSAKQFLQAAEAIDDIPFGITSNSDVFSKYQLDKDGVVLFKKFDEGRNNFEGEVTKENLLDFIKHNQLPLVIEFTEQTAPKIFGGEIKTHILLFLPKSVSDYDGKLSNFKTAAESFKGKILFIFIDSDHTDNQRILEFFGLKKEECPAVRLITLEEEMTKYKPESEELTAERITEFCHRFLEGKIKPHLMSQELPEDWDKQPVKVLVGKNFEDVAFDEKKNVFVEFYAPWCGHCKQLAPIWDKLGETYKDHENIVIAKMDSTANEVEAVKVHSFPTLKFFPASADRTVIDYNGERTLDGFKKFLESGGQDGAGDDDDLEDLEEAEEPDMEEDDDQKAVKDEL

outcome, inactive:
Cc1cc(C(=O)Cn2nnc3ccccc3c2=O)c(C)n1-c1ccccc1F
C[C@@H]1CN([C@H](C)CO)C(=O)Cc2cc(NC(=O)Nc3ccccc3)ccc2O[C@@H]1CN(C)Cc1ccccc1
OCCC1CN(Cc2cccn2-c2ccccn2)CCN1C1CCCCC1 (centres undefined)
CC(C)C[C@@H](CN1CCC[C@@H]1CN1C(=O)C(=O)NC[C@@H]1Cc1ccccc1)N1C[C@H](Cc2ccc(O)cc2)N(CCc2ccccc2)C(=O)C1=O
O=C(CCS(=O)(=O)c1ccccc1)N(CCCN1CCOCC1)c1nc2ccccc2s1
CCCCn1c(SCC(=O)Nc2ccc(C)c(S(=O)(=O)N3CCOCC3)c2)nnc1C(CC)N(C)C (centres undefined)
CCOC(=O)c1c(CN2CCOCC2)n(-c2ccccc2)c2cc(Br)c(OC)cc12
Cc1ccc(SCC(=O)c2sc(-c3ccccc3)nc2C)cc1
CCOc1ccc(/C=N/OC(C)C(=O)NCc2ccc3c(c2)OCO3)cc1 (centres undefined)
Cc1nnc(N/N=C/c2ccc(-c3ccccc3F)o2)n1N
O=C(Cn1nnc2ccccc21)OCC(=O)c1ccccc1
CCn1c(SCC(=O)NC2CC2)nnc1-c1ccccc1
C=CCNc1ncnc2c1ncn2[C@H]1CN(Cc2cccc3ccccc23)C[C@@H](CO)O1
Cc1cc(C)c2c(=O)n3c(nc2c1)C(Cc1ccc(O)cc1)NC(=O)c1cccnc1-3 (centres undefined)
O=C(NC(Cc1c[nH]c2ccccc12)C(=O)N/N=C/c1cccnc1)c1cccs1 (centres undefined)
CCOC(=O)c1c(-c2ccccc2)oc2cc(Br)c(O)cc12
CCOC(=O)c1ccc2c(c1)nc(SCC(=O)N1CCCCC1)n2CC
Cc1ccc(C2=Nc3ccccc3SC(c3cccc([N+](=O)[O-])c3)C2)cc1 (centres undefined)
Cc1cc(NC(=O)COC(=O)C2CC(=O)N(c3ccccc3)C2)no1 (centres undefined)
O=C(/C=C/c1c(F)cccc1Cl)c1ccc(O)cc1
COc1ccccc1NS(=O)(=O)c1cccc(C(=O)NCC2(N(C)C)CCCCC2)c1
CN(C)c1ccc(/C=C/C(=O)c2ccc(O)cc2)cc1[N+](=O)[O-]
CC(=O)C1=C(O)C(=O)N(CCc2c[nH]c3ccccc23)C1c1cccc(O)c1 (centres undefined)
Cn1nccc1C(=O)Nc1ccc(S(=O)(=O)N2CCCC2)cc1
CC1(C)CC[C@]2(C(=O)O)CC[C@]3(C)C(=CC[C@@H]4[C@@]5(C)CC[C@H](O[C@@H]6O[C@H](C(=O)O)[C@@H](O)[C@H](O[C@@H]7OC[C@H](O)[C@H](O)[C@H]7O)[C@H]6O)C(C)(C)[C@@H]5CC[C@]43C)[C@@H]2C1
CCOC(=O)C1(CCOc2ccccc2)CCN(Cc2ccc(O)cc2)CC1
Cc1ccc(-c2cc(C(=O)NNC(=O)c3csc(N4CCOCC4)n3)c3ccccc3n2)cc1
CCOC(=O)C1(CC2CC2)CCN(Cc2cc(Cl)c(O)c(OC)c2)CC1
O=C(OCc1ccc(-c2ccccc2)cc1)c1cccc(O)c1
CCOc1ccc2nc(NS(=O)(=O)Cc3ccccc3)sc2c1
CN(C1=NC(=O)C(CC(=O)Nc2ccc(Br)cc2)S1)c1ccc(O)cc1 (centres undefined)
O=C1NC[C@H](Cc2ccccc2)N(C[C@H]2CCCN2C[C@H](Cc2ccc(O)cc2)N2C[C@H](Cc3ccc(O)cc3)N(CC3CCCCCC3)C(=O)C2=O)C1=O
O=C(NCc1ccccn1)Nc1cccc(Cl)c1
Cc1ccc(NC2(c3nnnn3CCOC(=O)Nc3ccc(Cl)cc3)CCCCC2)cc1
C[C@H](CO)N1C[C@H](C)[C@H](CN(C)Cc2ccc(Oc3ccccc3)cc2)Oc2c(NS(C)(=O)=O)cccc2C1=O
O=c1cc(CN2CCN(S(=O)(=O)/C=C/c3ccccc3)CC2)c2ccc(O)cc2o1
Nc1ccc(C(=O)NN2C(=O)[C@H](Cl)C2c2ccc(Cl)cc2)cc1 (some centres undefined)
CN(CCC(=O)Nc1ccc(Br)cc1)Cc1ccccc1
Cc1nc(C(=O)Nc2cccc(Cl)c2Cl)nn1-c1cc(OC(C)C)c(Cl)cc1Cl

Reference: PubChem BioAssay AID602350 (Broad Institute, 2012)
